Measured values: PubChem BioAssay (Tox21)
A number with no mark means an inactive call. Results filed as inconclusive are left out. Entries that show only a call come without a potency. Calls of active or inactive are those of the source. Unless noted, calls come from the whole dose curve.

Tests used:
[1] = Nuclear factor erythroid 2-related factor 2/antioxidant responsive element (Nrf2/ARE) small molecule agonists: qHTS cell viability counter screen in human keratinocytes (AID 1919968; active = well fitted curve in the direction sought with a large enough effect in the repeat runs; an effect the other way counts as inactive or inconclusive; note: nearly all actives have a fitted effect of over 55% in size; note: potency is the fitted concentration of half-maximal effect)
How it was run: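 KeratinoSens cells (HaCaT keratinocytes stably carrying an ARE-luciferase reporter) were seeded at 1,500 cells/well and rested 5 h at 37 C/5% CO2. They were then exposed to compounds in DMSO for 23 h. Viability was read by CellTiter-Fluor fluorescence after 1 h.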

[2] = Nuclear factor erythroid 2-related factor 2/antioxidant responsive element (Nrf2/ARE) small molecule agonists: luciferase reporter gene qHTS assay in human keratinocytes (AID 1919969); note: nearly all actives have a fitted effect of over 35% in size
[3] = biological target: Gonadotropin-releasing hormone receptor (Homo sapiens) (UniProt P30968); test: Human gonadotropin-releasing hormone receptor (GnRHR) small molecule agonists, calcium flux assay in GnRHR-HEK293 cells (AID 1920063); note: nearly all actives have a fitted effect of over 35% in size; note: potency is the fitted concentration of half-maximal effect
How it was run: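 HEK293 cells stably expressing human GnRHR were plated 18 h at 37 °C, loaded with calcium dye 1 h at 37 °C, then given compound in agonist mode; fluorescence (Ex/Em 480/540) read kinetically for 3 min at 1 s intervals.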

[4] = biological target: KiSS-1 receptor (Homo sapiens) (UniProt Q969F8); test: Human kisspeptin (KISS1R) small molecule agonists, calcium flux assay in KISS1R-HEK293 cells (AID 1920064; active = well fitted curve in the direction sought with a large enough effect in the repeat runs; an effect the other way counts as inactive or inconclusive)
How it was run: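 HEK293 cells stably expressing human KISS1R were plated 18 h at 37 °C, loaded with calcium dye for 1 h at 37 °C, then given compound by pin tool. Fluorescence (Ex/Em 480/540) was read kinetically for 3 min.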

[5] = G protein-coupled receptor (GPCR) small molecule agonists, calcium flux assay: HEK293 wild type cell line counter screen (AID 1920065)
How it was run: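 Cells were plated and cultured 18 h at 37 C/5% CO2, then loaded with calcium dye for 1 h at 37 C. Compounds in DMSO were pin-transferred in agonist mode, and fluorescence (Ex/Em 480/540) was read kinetically for 3 min at 1 s intervals.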

[6] = p53 small molecule agonists, cell-based qHTS assay with rat liver microsomes (AID 1963578)
How it was run: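 Read-out is beta-lactamase reporter fluorescence (LiveBLAzer, 2 h, room temperature, dark) in p53RE-bla cells treated 16 h at 37 C with compound, rat liver microsomes and NADPH, both 0.5 mg/mL final.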

[7] = p53 small molecule agonists, cell-based qHTS assay with human liver microsomes: qHTS cell viability counter screen (AID 1963579); note: nearly all actives have a fitted effect of over 45% in size; note: potency is the fitted concentration of half-maximal effect
How it was run: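 Cells carrying the p53 response-element beta-lactamase reporter are treated for 16 h at 37 C with test compounds in the presence of human liver microsomes and NADPH (both 0.5 mg/mL final); ATP-based CellTiter-Glo luminescence then reports viability.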

[8] = p53 small molecule agonists, cell-based qHTS assay with rat liver microsomes: qHTS cell viability counter screen (AID 1963580); note: nearly all actives have a fitted effect of over 45% in size; note: potency is the fitted concentration of half-maximal effect
How it was run: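 HCT-116 p53RE-bla, 4,000 cells/well, 5 h pre-incubation; cpd + rat liver microsomes 0.5 mg/mL + NADPH 0.5 mg/mL (final); 16 h, 37 C; CellTiter-Glo, 30 min RT; luminescence.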

[9] = p53 small molecule agonists, cell-based qHTS assay: qHTS cell viability counter screen (AID 1963581); note: nearly all actives have a fitted effect of over 45% in size; note: potency is the fitted concentration of half-maximal effect
How it was run: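 p53RE-bla HCT-116 cells were exposed to compounds for 16 h at 37 C; after the beta-lactamase FRET read in the same wells, CellTiter-Glo was added and luminescence (intracellular ATP) read after 30 min at room temperature.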

[10] = biological target: 5-hydroxytryptamine receptor 2A (Homo sapiens) (UniProt P28223); test: 5-hydroxytryptamine receptor 2A (HTR2A) small molecule antagonists, cell-based qHTS assay (AID 1963586); note: nearly all actives have a fitted effect of over 45% in size; note: potency is the fitted concentration of half-maximal effect
How it was run: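 Antagonist-mode intracellular calcium assay: DOI (4 nM) added after 5 min compound pre-incubation at room temperature to dye-loaded HTR2A-CHO cells. Fluorescence followed for 3 min, sampled every second.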

[11] = biological target: 5-hydroxytryptamine receptor 2A (Homo sapiens) (UniProt P28223); test: 5-hydroxytryptamine receptor 2A (HTR2A) small molecule agonists, cell-based qHTS assay (AID 1963587); note: nearly all actives have a fitted effect of over 30% in size
How it was run: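 Kinetic calcium-flux fluorescence (2 min, 1 sec intervals) after compound addition in agonist mode. HTR2A-CHO cells were cultured 18 h, then dye-loaded 1 h at 37 C.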

[12] = biological target: Muscarinic acetylcholine receptor M1 (Homo sapiens) (UniProt P11229); test: Cholinergic receptor muscarinic 1 (CHRM1) small molecule antagonists, cell-based qHTS assay (AID 1963588); note: nearly all actives have a fitted effect of over 40% in size; note: potency is the fitted concentration of half-maximal effect
How it was run: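 CHRM1-CHO calcium-flux assay, antagonist mode. Cells were seeded 18 h, dye-loaded 1 h at 37 C and given compound for 5 min at RT, then acetylcholine was added at 50nM. FDSS fluorescence was read 3 min; 15 concentrations, three runs.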

[13] = biological target: Muscarinic acetylcholine receptor M1 (Homo sapiens) (UniProt P11229); test: Cholinergic receptor muscarinic 1 (CHRM1) small molecule agonists, cell-based qHTS assay (AID 1963589); note: nearly all actives have a fitted effect of over 35% in size
How it was run: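 CHO cells stably expressing human CHRM1, seeded 18 h at 37 C/5% CO2, dye-loaded 1 h at 37 C, then given compound in agonist mode; intracellular calcium fluorescence read kinetically at 1 s intervals. Fifteen concentrations, three independent runs.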

[14] = cAMP Responsive Elements (CRE) small molecule agonists, cell-based qHTS assay (AID 1963590)
How it was run: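 CRE-bla HEK 293T cells in DMEM with 10% dialyzed FBS, NEAA, pyruvate and 25 mM HEPES were plated 18 h at 37 C/5% CO2, then exposed to compounds in DMSO for 3 h before LiveBLAzer B/G FRET substrate addition.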

[15] = biological target: D(2) dopamine receptor (Homo sapiens) (UniProt P14416); test: Dopamine D2 receptor (DRD2) small molecule agonists, cell-based qHTS assay (AID 1963594); note: nearly all actives have a fitted effect of over 35% in size
How it was run: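 cAMP accumulation in DRD2-HEK293 cells measured by HTRF after 1 h detection; compounds added 10 min before NKH477 (200nM […]) forskolin-analogue stimulation, 30 min at room temperature, with Ro20-1724 present at 0.1 mM final.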

[16] = biological target: D(2) dopamine receptor (Homo sapiens) (UniProt P14416); test: Dopamine D2 receptor (DRD2) small molecule antagonists, cell-based qHTS assay (AID 1963595; active = well fitted inhibition curve with a large enough effect in the signal ratio in the repeat runs, with a control signal flat; the % refers to the signal ratio)
How it was run: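 HTRF cAMP read-out at 665 and 620 nm emission (340 nm excitation). Antagonist mode: compounds were tested against 12 nM quinpirole in DRD2-HEK293 cells, with 200 nM NKH477 raising cAMP and 0.1 mM Ro20-1724 blocking its breakdown.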

[17] = p53 small molecule agonists, cell-based qHTS assay (AID 1963582; active = well fitted activation curve with a large enough effect in the signal ratio in the repeat runs, not every such curve was filed as active; the % refers to the signal ratio)
How it was run: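 p53RE-bla beta-lactamase reporter cells rested 5 h at 37 C/5% CO2, then received compounds in DMSO by pin transfer and were incubated 16 h at 37 C. LiveBLAzer B/G FRET substrate was loaded for 2 h at room temperature before fluorescence reading.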

[18] = cAMP Responsive Elements (CRE) small molecule antagonists, cell-based qHTS assay (AID 1963591; active = well fitted inhibition curve with a large enough effect in the signal ratio in the repeat runs, not every such curve was filed as active; the % refers to the signal ratio)
How it was run: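 CRE-bla HEK293T cells were plated 18 h at 37 °C/5% CO2, pinned with compound in DMSO, then stimulated with NKH477 at 0.25 uM final for 3 h. LiveBLAzer B/G FRET substrate was added and plates incubated 2 h at room temperature.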

[19] = biological target: Beta-2 adrenergic receptor (Homo sapiens) (UniProt P07550); test: Adrenergic beta2 receptor (ADRB2) small molecule antagonists, cell-based qHTS assay (AID 1963592); note: series mostly up to about 92 µM; nearly all actives have a fitted effect of over 50% in size
How it was run: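 Cells (CHO, stable ADRB2 overexpression) incubated 18-20hr at 37C; compounds added from DMSO; agonist mix (1nM isoproterenol, 100uM IBMX, 25uM Ro-20-1724) added; 0.5hr RT; d2-cAMP and anti-cAMP-cryptate added; 1hr RT; 665/615 nm read.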

[20] = biological target: Beta-2 adrenergic receptor (Homo sapiens) (UniProt P07550); test: Adrenergic beta2 receptor (ADRB2) small molecule agonists, cell-based qHTS assay (AID 1963593);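 note: CHO cells stably overexpressing human ADRB2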
How it was run: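 CHO cells stably over-expressing ADRB2 were plated overnight at 37C, then dosed with compounds plus a stimulation mix containing 100uM IBMX and 25uM Ro-20-1724 for 0.5hr at room temperature. cAMP was measured by HTRF competition, 1hr.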

Sequence of Beta-2 adrenergic receptor (Homo sapiens) (P07550 whole entry, looked up): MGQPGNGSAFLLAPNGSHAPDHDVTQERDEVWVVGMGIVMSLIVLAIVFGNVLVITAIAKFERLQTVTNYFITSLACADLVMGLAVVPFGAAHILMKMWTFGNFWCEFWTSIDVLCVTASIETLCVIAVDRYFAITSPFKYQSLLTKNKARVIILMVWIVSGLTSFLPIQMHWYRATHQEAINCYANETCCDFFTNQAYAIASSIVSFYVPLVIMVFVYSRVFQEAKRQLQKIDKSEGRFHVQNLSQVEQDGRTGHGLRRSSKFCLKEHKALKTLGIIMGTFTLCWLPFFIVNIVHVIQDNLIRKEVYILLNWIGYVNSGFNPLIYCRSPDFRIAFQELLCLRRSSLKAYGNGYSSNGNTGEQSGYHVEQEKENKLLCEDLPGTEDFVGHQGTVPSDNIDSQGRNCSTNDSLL
Sequence of Gonadotropin-releasing hormone receptor (Homo sapiens) (P30968 whole entry, looked up): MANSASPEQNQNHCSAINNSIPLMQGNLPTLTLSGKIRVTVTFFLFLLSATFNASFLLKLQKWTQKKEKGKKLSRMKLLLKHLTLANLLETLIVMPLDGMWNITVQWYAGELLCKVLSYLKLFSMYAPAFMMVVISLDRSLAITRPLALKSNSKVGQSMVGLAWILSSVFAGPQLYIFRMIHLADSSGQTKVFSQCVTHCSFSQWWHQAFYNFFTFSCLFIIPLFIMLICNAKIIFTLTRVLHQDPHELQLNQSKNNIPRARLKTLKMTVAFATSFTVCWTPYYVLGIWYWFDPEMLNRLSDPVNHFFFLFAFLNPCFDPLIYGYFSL
Sequence of Muscarinic acetylcholine receptor M1 (Homo sapiens) (P11229 whole entry, looked up): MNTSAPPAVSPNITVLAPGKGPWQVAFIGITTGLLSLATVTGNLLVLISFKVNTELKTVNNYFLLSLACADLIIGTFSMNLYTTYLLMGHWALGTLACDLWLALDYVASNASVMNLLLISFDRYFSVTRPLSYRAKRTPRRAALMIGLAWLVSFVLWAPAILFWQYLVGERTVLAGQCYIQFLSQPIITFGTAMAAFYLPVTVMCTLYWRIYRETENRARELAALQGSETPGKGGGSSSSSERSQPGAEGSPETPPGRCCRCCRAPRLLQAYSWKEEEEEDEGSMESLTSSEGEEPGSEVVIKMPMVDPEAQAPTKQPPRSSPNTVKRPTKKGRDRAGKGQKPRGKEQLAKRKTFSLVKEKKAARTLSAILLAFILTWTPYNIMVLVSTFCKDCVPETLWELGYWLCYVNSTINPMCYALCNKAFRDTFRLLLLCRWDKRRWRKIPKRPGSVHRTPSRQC
Sequence of D(2) dopamine receptor (Homo sapiens) (P14416 whole entry, looked up): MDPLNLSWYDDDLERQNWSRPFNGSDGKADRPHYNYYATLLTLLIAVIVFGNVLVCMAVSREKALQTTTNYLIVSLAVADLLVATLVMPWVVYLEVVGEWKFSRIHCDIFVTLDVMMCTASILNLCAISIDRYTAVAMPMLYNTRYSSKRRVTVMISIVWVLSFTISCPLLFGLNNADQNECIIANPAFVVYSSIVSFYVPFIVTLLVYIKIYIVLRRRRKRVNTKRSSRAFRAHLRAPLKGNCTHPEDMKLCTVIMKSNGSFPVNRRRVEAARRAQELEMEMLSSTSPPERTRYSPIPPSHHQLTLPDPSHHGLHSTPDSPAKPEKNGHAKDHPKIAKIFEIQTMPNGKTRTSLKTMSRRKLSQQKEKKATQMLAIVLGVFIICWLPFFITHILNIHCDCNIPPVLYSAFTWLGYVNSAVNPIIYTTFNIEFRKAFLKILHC
Sequence of 5-hydroxytryptamine receptor 2A (Homo sapiens) (P28223 whole entry, looked up): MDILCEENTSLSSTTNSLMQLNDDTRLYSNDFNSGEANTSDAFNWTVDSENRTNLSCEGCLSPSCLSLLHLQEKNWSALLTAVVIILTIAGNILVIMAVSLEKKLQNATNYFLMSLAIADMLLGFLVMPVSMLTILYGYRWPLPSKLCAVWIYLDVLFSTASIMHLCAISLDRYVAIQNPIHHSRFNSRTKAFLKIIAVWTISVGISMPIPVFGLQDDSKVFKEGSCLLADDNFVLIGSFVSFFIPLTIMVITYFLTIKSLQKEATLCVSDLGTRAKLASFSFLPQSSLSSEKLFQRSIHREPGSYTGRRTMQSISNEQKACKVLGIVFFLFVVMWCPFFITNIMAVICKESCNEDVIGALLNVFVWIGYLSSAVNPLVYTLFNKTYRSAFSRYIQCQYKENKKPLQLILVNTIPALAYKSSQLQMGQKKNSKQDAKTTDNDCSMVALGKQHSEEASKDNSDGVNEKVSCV
Sequence of KiSS-1 receptor (Homo sapiens) (Q969F8 whole entry, looked up): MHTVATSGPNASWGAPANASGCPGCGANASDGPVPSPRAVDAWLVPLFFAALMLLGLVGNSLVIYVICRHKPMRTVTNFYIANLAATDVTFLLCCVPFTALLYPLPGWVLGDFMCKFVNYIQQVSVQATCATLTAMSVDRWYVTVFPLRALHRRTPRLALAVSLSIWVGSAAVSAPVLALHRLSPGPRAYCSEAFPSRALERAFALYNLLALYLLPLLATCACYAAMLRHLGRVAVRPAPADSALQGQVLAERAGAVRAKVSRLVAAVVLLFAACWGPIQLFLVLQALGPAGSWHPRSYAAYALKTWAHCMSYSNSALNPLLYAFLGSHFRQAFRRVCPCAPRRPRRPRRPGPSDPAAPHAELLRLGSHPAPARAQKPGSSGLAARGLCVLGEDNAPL

In the case of `CCOC(=O)NCCOc1ccc(Oc2ccccc2)cc1`, the Potency [1] is reported as “inactive”, the Potency [2] is reported as “inactive” and the Potency [3] is reported as “inactive”. For the same molecule, the Potency [4] was “inactive”, the Potency [5] was “inactive” and the Potency [6] was “inactive”. For the same molecule, the Potency [7] was “inactive”, the Potency [8] was “inactive” and the Potency [9] was “inactive”. The Potency [10] was “inactive”, the Potency [11] was “inactive” and the Potency [12] was 29.8 µM (active). For the same molecule, the Potency [13] was “inactive”, the Potency [14] was “inactive” and the Potency [15] was “inactive”. The Potency [16] was “inactive”.

In the case of `CC(C)c1ccccc1N`, the Potency [1] is reported as “inactive”, the Potency [2] is reported as “inactive” and the Potency [3] is reported as “inactive”. For the same molecule, the Potency [4] was “inactive”, the Potency [5] was “inactive” and the Potency [6] was “inactive”. The Potency [7] was “inactive”, the Potency [8] was “inactive” and the Potency [9] was “inactive”. The Potency [17] was “inactive”, the Potency [10] was “inactive” and the Potency [11] was “inactive”. For the same molecule, the Potency [12] was “inactive”, the Potency [13] was “inactive” and the Potency [14] was “inactive”. For the same molecule, the Potency [18] was “inactive”, the Potency [19] was “inactive” and the Potency [20] was “inactive”. For the same molecule, the Potency [15] was “inactive” and the Potency [16] was “inactive”.

In the case of `CCN=C1C=CC(=C(c2ccc(N(CC)CC)cc2)c2ccc(N(CC)CC)cc2)c2ccccc21`, the Potency [1] is reported as 19.2 µM (active), the Potency [2] is reported as “inactive” and the Potency [3] is reported as “inactive”. For the same molecule, the Potency [4] was “inactive”, the Potency [5] was “inactive” and the Potency [6] was “inactive”. For the same molecule, the Potency [7] was 22.8 µM (active), the Potency [8] was 40.5 µM (active) and the Potency [9] was 36.1 µM (active). For the same molecule, the Potency [10] was “inactive”, the Potency [11] was “inactive” and the Potency [12] was “inactive”. For the same molecule, the Potency [13] was “inactive”.

For `COc1ccc(S(=O)(=O)Nc2nnc(CC(C)C)s2)cc1`, the Potency [1] was “inactive”, the Potency [2] was “inactive” and the Potency [3] was “inactive”. For the same molecule, the Potency [4] was “inactive”, the Potency [5] was “inactive” and the Potency [6] was “inactive”. The Potency [7] was “inactive”, the Potency [8] was “inactive” and the Potency [9] was “inactive”. For the same molecule, the Potency [17] was “inactive”, the Potency [11] was “inactive” and the Potency [12] was “inactive”. The Potency [13] was “inactive”, the Potency [14] was “inactive” and the Potency [18] was “inactive”. The Potency [19] was “inactive”, the Potency [20] was “inactive” and the Potency [15] was “inactive”.

For `CNCc1cc(F)ccc1Oc1ccc(Cl)c(Cl)c1`, the Potency [1] was 27.3 µM (active), the Potency [2] was “inactive” and the Potency [3] was “inactive”. For the same molecule, the Potency [4] was “inactive”, the Potency [5] was “inactive” and the Potency [6] was “inactive”. The Potency [7] was “inactive”, the Potency [8] was “inactive” and the Potency [9] was “inactive”. For the same molecule, the Potency [17] was “inactive”, the Potency [10] was 0.266 µM (active) and the Potency [13] was “inactive”. For the same molecule, the Potency [14] was “inactive”, the Potency [19] was “inactive” and the Potency [20] was “inactive”.

In the case of `C[N+](C)(C)CCOC(N)=O`, the Potency [1] is reported as “inactive”, the Potency [2] is reported as “inactive” and the Potency [3] is reported as 2.39 µM (active). The Potency [4] was “inactive”, the Potency [5] was “inactive” and the Potency [6] was “inactive”. For the same molecule, the Potency [7] was “inactive”, the Potency [8] was “inactive” and the Potency [9] was “inactive”. The Potency [17] was “inactive”, the Potency [14] was “inactive” and the Potency [18] was “inactive”. For the same molecule, the Potency [19] was “inactive”, the Potency [15] was “inactive” and the Potency [16] was “inactive”.

With `CC(=O)c1ccc2c(c1)[C@H](NC(=O)c1ccc(F)cc1)[C@@H](O)C(C)(C)O2` the Potency [1] was “inactive”, the Potency [2] was “inactive” and the Potency [3] was “inactive”. The Potency [4] was “inactive”, the Potency [5] was “inactive” and the Potency [6] was “inactive”. For the same molecule, the Potency [7] was “inactive”, the Potency [8] was “inactive” and the Potency [9] was “inactive”. The Potency [17] was “inactive”, the Potency [10] was “inactive” and the Potency [11] was “inactive”. For the same molecule, the Potency [12] was “inactive”, the Potency [13] was “inactive” and the Potency [14] was “inactive”. The Potency [18] was “inactive”, the Potency [19] was “inactive” and the Potency [15] was “inactive”. For the same molecule, the Potency [16] was “inactive”.

In the case of `CC1(C)[C@@H](OC(=O)CCC(=O)O)CC[C@]2(C)[C@H]3C(=O)C=C4[C@@H]5C[C@@](C)(C(=O)O)CC[C@]5(C)CC[C@@]4(C)[C@]3(C)CC[C@@H]12`, the Potency [1] is reported as “inactive”, the Potency [2] is reported as “inactive” and the Potency [3] is reported as “inactive”. For the same molecule, the Potency [4] was “inactive”, the Potency [5] was “inactive” and the Potency [6] was “inactive”. The Potency [7] was “inactive”, the Potency [8] was “inactive” and the Potency [9] was “inactive”. For the same molecule, the Potency [10] was “inactive”, the Potency [11] was “inactive” and the Potency [12] was “inactive”. The Potency [13] was “inactive”, the Potency [14] was “inactive” and the Potency [18] was “inactive”. The Potency [15] was “inactive”.
